Assay results as given in PubChem BioAssay (NCATS).
Results filed as inconclusive are left out. The source made the active and inactive calls. Unless noted, the call rests on the fitted dose curve; in most records, active means well fitted inhibition curve with a large enough effect; inconclusive means small, poorly fitted or top-dose-only effect; inactive means flat fitted curve, though single readings scatter.

Assays:
[1] = qHTS drug screen for cell cycle checkpoint inhibitors in PARPi-resistant BRCA-mutant ovarian cancer cell lines. (AID 1963452; calls by dose curve); settings: PEO1/OlaR viability, CellTiter-Glo luminescence, 96 h; for Z-AUC: stronger effect = lower value
Outline: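 PEO1, PEO4 and PEO1/OlaR ovarian cancer cells, 600 per well, exposed 96 h at 37C to a dilution series. Viability read by CellTiter-Glo luminescence, normalized to DMSO and empty wells; activity summarized as Z-AUC.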

[2] = qHTS profiling for inhibitors of Plasmodium falciparum proliferation (AID 504749); further: nearly all actives have a fitted effect of over 60% in size;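 on activity, negative = inhibition: 0% = DMSO vehicle and full inhibition = artemisinin control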; settings: P. falciparum in erythrocytes, SYBR Green DNA, 72 h
Outline: (§1)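 Three-day growth assay of blood-stage parasites in erythrocytes (0.3% parasitemia, 2.5% hematocrit) at 37 C, 5% CO2, quantified by SYBR Green DNA staining after overnight detergent lysis.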

3D7 = assay: as above; settings: P. falciparum in erythrocytes, SYBR Green DNA, 72 h; series mostly up to 28.7 µM
Outline: as §1

7G8 = assay: as above; settings: P. falciparum in erythrocytes, SYBR Green DNA, 72 h; series mostly up to 28.7 µM
Outline: as §1

AA1029 = assay: as above; settings: P. falciparum in erythrocytes, SYBR Green DNA, 72 h; series mostly up to 28.7 µM
Outline: as §1

AS120 = assay: as above; settings: P. falciparum in erythrocytes, SYBR Green DNA, 72 h; series mostly up to 28.7 µM
Outline: as §1

ATS189 = assay: as above; settings: P. falciparum in erythrocytes, SYBR Green DNA, 72 h; series mostly up to 28.7 µM
Outline: as §1

ATS95 = assay: as above; settings: P. falciparum in erythrocytes, SYBR Green DNA, 72 h; series mostly up to 28.7 µM
Outline: as §1

C2A = assay: as above; settings: P. falciparum in erythrocytes, SYBR Green DNA, 72 h; series mostly up to 28.7 µM
Outline: as §1

CP185 = assay: as above; settings: P. falciparum in erythrocytes, SYBR Green DNA, 72 h; series mostly up to 28.7 µM
Outline: as §1

[3] = measured here: PEO1 parental Z-AUC
[4] = at 28.7 µM (top of the series), parasite line A
[5] = at 28.7 µM (top of the series), parasite line B
[6] = at 12.8 µM (top of the series), parasite line A
[7] = at 12.8 µM (top of the series), parasite line B
Potency means the concentration at half of the fitted maximal effect.

C#C[C@]1(O)CC[C@H]2[C@@H]3CCc4cc(OC)ccc4[C@H]3CC[C@@]21C
inactive: Z-AUC [1] 1.12 | activity, negative = inhibition [2, 4] 1.32% | activity, negative = inhibition [2, 5] 15.1% | Potency (3D7) | Potency (7G8) | Potency (AA1029) | Potency (AS120) | Potency (ATS189) | Potency (ATS95) | Potency (C2A) | Potency (CP185)
1.32: Z-AUC ([1]; measured here: PEO4 Z-AUC)
0.901: Z-AUC [1, 3]

CCOC(=O)c1ccc(N)cc1
inactive: activity, negative = inhibition [2, 6] 6.05% | activity, negative = inhibition [2, 7] 7.01% | Potency (3D7) | Potency (7G8) | Potency (AA1029) | Potency (AS120) | Potency (ATS189) | Potency (ATS95) | Potency (C2A) | Potency (CP185)

Cc1cccc(C)c1NC(=O)CN1CCCC1
inactive: activity, negative = inhibition [2, 4] -5.07% | activity, negative = inhibition [2, 5] 5.99% | Potency (3D7) | Potency (7G8) | Potency (AA1029) | Potency (AS120) | Potency (ATS189) | Potency (ATS95) | Potency (C2A) | Potency (CP185)

CC(=O)O[C@H]1C[C@@H]2CC[C@@H]3[C@H](CC[C@@]4(C)[C@H]3C[C@H]([N+]3(C)CCCCC3)[C@@H]4OC(C)=O)[C@@]2(C)C[C@@H]1N1CCCCC1
inactive: Z-AUC [1] 1.73 | activity, negative = inhibition [2, 5] -19.6% | Potency (3D7) | Potency (AS120)
1.85: Z-AUC ([1]; measured here: PEO4 Z-AUC)
1.43: Z-AUC [1, 3]

CNCCCCOc1ccccc1Cc1ccccc1
active: Potency (7G8) 6.31 µM | Potency (AA1029) 5.01 µM
inactive: activity, negative = inhibition [2, 4] -10.8% | activity, negative = inhibition [2, 5] -10.9% | Potency (3D7)

Cc1ccc(O)c([C@H](CCN(C(C)C)C(C)C)c2ccccc2)c1
active: Potency ([2]; parasite line A) 7.08 µM | Potency ([2]; parasite line B) 3.98 µM | Potency (3D7) 6.31 µM | Potency (7G8) 1 µM | Potency (AA1029) 3.16 µM | Potency (AS120) 2.51 µM | Potency (ATS189) 3.98 µM | Potency (ATS95) 3.55 µM | Potency (C2A) 11.2 µM | Potency (CP185) 10 µM
inactive: Z-AUC [1] -0.294
-0.8: Z-AUC [1, 3]
-0.815: Z-AUC ([1]; measured here: PEO4 Z-AUC)

NS(=O)(=O)c1cc(C(=O)O)cc(N2CCCC2)c1Oc1ccccc1
inactive: activity, negative = inhibition [2, 6] 5.58% | activity, negative = inhibition [2, 7] 15.6% | Potency (3D7) | Potency (7G8) | Potency (AA1029) | Potency (AS120) | Potency (ATS189) | Potency (ATS95) | Potency (C2A) | Potency (CP185)

CC(=O)Nc1ccc(CC(=O)O)cc1
inactive: activity, negative = inhibition [2, 4] 9.92% | activity, negative = inhibition [2, 5] 11.5% | Potency (3D7) | Potency (7G8) | Potency (AA1029) | Potency (AS120) | Potency (ATS189) | Potency (ATS95) | Potency (C2A) | Potency (CP185)

OCCOCCN1CCN(C2=Nc3ccccc3Sc3ccccc32)CC1
inactive: activity, negative = inhibition [2, 4] 0.502% | activity, negative = inhibition [2, 5] 13.4% | Potency (3D7) | Potency (7G8) | Potency (AA1029) | Potency (AS120) | Potency (ATS189) | Potency (ATS95) | Potency (C2A) | Potency (CP185)

C=C[C@H]1CN2CC[C@H]1C[C@@H]2[C@@H](O)c1ccnc2ccc(OC)cc12
inactive: Z-AUC [1] -0.544
-0.0481: Z-AUC ([1]; measured here: PEO4 Z-AUC)
-0.182: Z-AUC [1, 3]

COc1cc([C@H]2Oc3cc([C@H]4Oc5cc(O)cc(O)c5C(=O)[C@@H]4O)ccc3O[C@@H]2CO)ccc1O
active: Potency (7G8) 11.2 µM
inactive: Z-AUC [1] 1.43 | activity, negative = inhibition [2, 4] -10.1% | activity, negative = inhibition [2, 5] -14.4% | Potency (3D7) | Potency (AA1029) | Potency (ATS189) | Potency (ATS95) | Potency (C2A) | Potency (CP185)
1.29: Z-AUC [1, 3]
0.956: Z-AUC ([1]; measured here: PEO4 Z-AUC)

Nc1nc(Cl)nc2c1ncn2[C@@H]1O[C@H](CO)[C@@H](O)[C@@H]1F
-1.97: Z-AUC ([1]; measured here: PEO4 Z-AUC)
-1.93: Z-AUC [1, 3]
active: Potency [1] 0.0977 µM

CCN1CCN(C(=O)N[C@@H](C(=O)N[C@@H]2C(=O)N3C(C(=O)O)=C(CSc4nnnn4C)CS[C@H]23)c2ccc(O)cc2)C(=O)C1=O
0.224: Z-AUC ([1]; measured here: PEO4 Z-AUC)
inactive: Z-AUC [1] 0.353
0.559: Z-AUC [1, 3]

Cc1ccccc1OCC(O)CO (stereo unspecified)
inactive: activity, negative = inhibition [2, 4] 13.7% | activity, negative = inhibition [2, 5] 2.74% | Potency (3D7) | Potency (7G8) | Potency (AA1029) | Potency (AS120) | Potency (ATS189) | Potency (ATS95) | Potency (C2A) | Potency (CP185)

C#C[C@]1(O)CC[C@H]2[C@@H]3CCC4=CC(=O)CC[C@@H]4[C@H]3CC[C@@]21CC
inactive: Z-AUC [1] -1.07 | activity, negative = inhibition [2, 4] -9.46% | activity, negative = inhibition [2, 5] -6.83% | Potency (3D7) | Potency (AA1029) | Potency (AS120) | Potency (ATS189) | Potency (ATS95) | Potency (C2A) | Potency (CP185)
-0.784: Z-AUC ([1]; measured here: PEO4 Z-AUC)
-0.819: Z-AUC [1, 3]

Cc1ccc(-c2ncc(Cl)cc2-c2ccc(S(C)(=O)=O)cc2)cn1
0.912: Z-AUC ([1]; measured here: PEO4 Z-AUC)
0.717: Z-AUC [1, 3]
inactive: Z-AUC [1] 0.855 | Potency (3D7)
active: Potency (7G8) 8.91 µM

C#C[C@]1(O)CC[C@H]2[C@@H]3[C@H](C)CC4=C(CCC(=O)C4)[C@H]3CC[C@@]21C
0.766: Z-AUC ([1]; measured here: PEO4 Z-AUC)
-0.281: Z-AUC [1, 3]
inactive: Z-AUC [1] -1.06

OCc1ccccn1
inactive: activity, negative = inhibition [2, 4] 7.68% | activity, negative = inhibition [2, 5] 8.75% | Potency (3D7) | Potency (7G8) | Potency (AA1029) | Potency (AS120) | Potency (ATS189) | Potency (ATS95) | Potency (C2A) | Potency (CP185)

O=C1[C@H](CC[C@H](O)c2ccc(F)cc2)[C@@H](c2ccc(O)cc2)N1c1ccc(F)cc1
1.08: Z-AUC [1, 3] | Z-AUC ([1]; measured here: PEO4 Z-AUC)
inactive: Z-AUC [1] 1.11

Nc1ccc(S(=O)(=O)NCc2ccccc2)cc1
inactive: activity, negative = inhibition [2, 4] 4.25% | activity, negative = inhibition [2, 5] 6.29% | Potency (3D7) | Potency (7G8) | Potency (AA1029) | Potency (AS120) | Potency (ATS189) | Potency (ATS95) | Potency (C2A) | Potency (CP185)
